Only some compounds are listed: those with a hit (about 2.8% of all), similar ones and a draw of the others.
SNCA expr inh – SNCA gene expression inhibition; HEK-293 SNCA-luciferase knock-in, luminescence, 24 h; 140,000 tested, 0.17% active; Potency, µM (series often up to 57.2 µM), inactives show at the highest dose activity change, negative = inhibition, hits mostly inhibitors;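 further: potency means the concentration at half of the fitted maximal effect; plate controls were DMSO cells for no effect and cell-free wells for full effect; nearly all actives have a fitted effect of over 45% in size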
IP6K1 inhibitor – inhibitors of human IP6K1; AID 1645851; Q92551; 140,000 tested, 0.81% active; activity change, % (series mostly up to about 58 µM); IP6K1 kinase, ADP-Glo luminescence, 2 h; stronger effect = lower value; in the data active means activity change below about -25%; further: on the % scale 0 is the no-effect control and ±100 the full control effect
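ADP-Glo luminescence measures ADP made by human IP6K1 during a 2 h RT reaction with ATP/IP6 (mix at 1.3 mM/130 uM); top library doses 57.5 and 19.1 uM final.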
KDM5B inhibitor – blocks human KDM5B histone demethylase activity; KDM5B demethylase, FDH-coupled NADH fluorescence (FDH is formaldehyde dehydrogenase); AID 1347165; Q9UGL1; Potency, µM (highest dose often 57.7 µM), usual class: inhibitors; 220,000 tested, 2.6% active; further: potency means the concentration at half of the fitted maximal effect; 0% is about no effect; nearly all actives have a fitted effect of over 70% in size
Target sequence (Q9UGL1 whole entry, looked up): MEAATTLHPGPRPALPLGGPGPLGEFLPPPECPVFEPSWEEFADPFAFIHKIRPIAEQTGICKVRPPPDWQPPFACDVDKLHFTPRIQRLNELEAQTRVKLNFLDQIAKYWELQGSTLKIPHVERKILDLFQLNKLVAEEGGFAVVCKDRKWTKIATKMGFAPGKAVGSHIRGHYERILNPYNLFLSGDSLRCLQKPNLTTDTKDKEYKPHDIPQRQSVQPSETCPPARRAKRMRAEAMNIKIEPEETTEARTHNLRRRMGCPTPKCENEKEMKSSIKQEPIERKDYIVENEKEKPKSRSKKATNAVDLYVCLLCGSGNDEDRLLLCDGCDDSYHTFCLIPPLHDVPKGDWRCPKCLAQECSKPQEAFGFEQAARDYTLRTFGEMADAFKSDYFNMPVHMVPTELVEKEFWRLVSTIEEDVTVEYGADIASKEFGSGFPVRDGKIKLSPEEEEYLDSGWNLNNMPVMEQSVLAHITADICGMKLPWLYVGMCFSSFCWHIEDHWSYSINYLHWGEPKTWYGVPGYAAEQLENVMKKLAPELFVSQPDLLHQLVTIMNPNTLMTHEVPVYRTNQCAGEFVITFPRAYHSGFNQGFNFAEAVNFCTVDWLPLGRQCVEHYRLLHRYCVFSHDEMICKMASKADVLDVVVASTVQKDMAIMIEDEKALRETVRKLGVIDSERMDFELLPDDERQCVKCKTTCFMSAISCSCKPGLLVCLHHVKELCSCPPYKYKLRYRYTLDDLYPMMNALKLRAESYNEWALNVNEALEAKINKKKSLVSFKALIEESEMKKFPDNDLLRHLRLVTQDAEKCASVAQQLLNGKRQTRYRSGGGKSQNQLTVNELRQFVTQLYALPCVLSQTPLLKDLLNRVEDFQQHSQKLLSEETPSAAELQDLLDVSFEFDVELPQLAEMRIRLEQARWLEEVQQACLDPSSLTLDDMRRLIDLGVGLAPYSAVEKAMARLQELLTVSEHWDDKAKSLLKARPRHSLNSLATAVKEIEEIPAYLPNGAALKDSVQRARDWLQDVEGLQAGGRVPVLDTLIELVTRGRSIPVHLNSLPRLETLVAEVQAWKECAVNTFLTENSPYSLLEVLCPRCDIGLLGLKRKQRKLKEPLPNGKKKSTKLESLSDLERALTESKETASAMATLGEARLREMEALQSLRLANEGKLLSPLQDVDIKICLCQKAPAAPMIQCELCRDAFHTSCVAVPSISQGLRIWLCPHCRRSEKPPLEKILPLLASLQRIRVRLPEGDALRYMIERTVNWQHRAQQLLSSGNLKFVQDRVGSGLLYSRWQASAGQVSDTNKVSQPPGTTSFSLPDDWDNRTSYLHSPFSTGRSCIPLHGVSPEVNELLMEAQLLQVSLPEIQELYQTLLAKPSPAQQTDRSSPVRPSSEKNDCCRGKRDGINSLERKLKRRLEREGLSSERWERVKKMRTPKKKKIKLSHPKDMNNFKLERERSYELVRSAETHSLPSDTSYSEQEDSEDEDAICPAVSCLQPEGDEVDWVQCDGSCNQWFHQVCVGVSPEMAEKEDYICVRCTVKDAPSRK
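Coupled FDH/NAD⁺ fluorescence readout. KDM5BΔAP 200 nM final; compound titration, 10 min RT preincubation; substrate mix 12.5 µM H3K4me3, 25 µM 2-OG, 50 µM Fe(II), 100 µM ascorbate, 0.25 mM NAD⁺, 0.25 U/mL FDH; ΔRFU over 30 min.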
HEK293 viab – cell viability loss counter-screen; HEK-293-SNCA-luc viability, GF-AFC fluorescence, 24 h; Potency, µM (series often up to 57.1 µM), inactives show top-dose activity change, negative = cytotoxicity, usual class: cytotoxic; 150,000 tested, 0.12% active;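 further: potency means the concentration at half of the fitted maximal effect; 0% = DMSO-treated cells and -100% = medium-only wells without cells; nearly all actives have a fitted effect of over 30% in size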
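Cytotoxicity counterscreen: after 24 h compound treatment of genome-edited SNCA-luciferase HEK-293 cells, live-cell protease substrate GF-AFC read by fluorescence after 30 min; activity scaled between DMSO (0%) and medium-only (-100%), curves Hill-fitted.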
IP6K1 inh cnf – human IP6K1 inhibition, confirmatory | shares compounds with IP6K1 inhibitor | recombinant IP6K1 kinase, ADP-Glo luminescence, 2 h | Potency, µM (doses to about 49 µM), for inactives: at the highest dose activity change, negative = inhibition, hits mostly inhibitors | 1,200 tested, 13% active | AID 1645852; further: potency means the concentration at half of the fitted maximal effect; on the % scale 0 is the no-effect control and ±100 the full control effect; nearly all actives have a fitted effect of over 65% in size
Numbers without * were called inactive; i = inactive; u = inconclusive; x = not tested or not shown; ! = not active in a repeat; [ ] = another dose, or the depositor's remark. Unless noted, the call rests on the fitted dose curve; in most records, active means well fitted curve in the direction sought with a large enough effect; inconclusive means small, poorly fitted or top-dose-only effect, or another doubt; inactive means no such curve, though single readings can be large; an effect the other way counts as inactive or inconclusive.

SMILES	SNCA expr inh	IP6K1 inhibitor	KDM5B inhibitor	HEK293 viab	IP6K1 inh cnf
CC(C)C(C)(C#N)NC(=O)CSc1nnc(-c2cccs2)n1C1CC1 (configuration not stated)	x	x	i	x	x
CC(C)NC(=O)CSc1ncc(-c2cccc(Br)c2)o1	x	x	i	x	x
COc1ccc(Nc2cc3c(cn2)NCCN(Cc2ccccc2)C3)cn1	u	-25*	u	-3%[87.6 µM]	-18%
COc1ccccc1CNS(=O)(=O)c1ccc(-c2cc(C(F)(F)F)on2)s1	-18%	36	i	2%	x
COc1ccccc1NC(=O)Cn1nc2c3cc(F)ccc3n(Cc3cccc(C)c3)cc-2c1=O	-4%	7	i	-12%	x
Cc1ccc(-c2csc3ncnc(Sc4nnc(C)s4)c23)cc1	x	x	i	x	x
COc1cccc(-c2c(C(=O)Nc3cccc(Cl)c3)nc3sccn23)c1	-30%	-10	x	u	x
CCc1ccc(CN2C(=O)c3ccccc3C2C(=O)NC2CCCCCC2)cc1 (configuration not stated)	-6%	-1	u	3%	x
CCn1c(C(=O)N(C2CC2)C2CC2)cc2c3c(ncn3C)c(Nc3cc(C)n(C)n3)nc21	10%	-7	x	u	-2%
COCCCNc1ccc(C(=O)N2CCC(CN3CCCC3=O)CC2)cn1	-1%	-57*	u	2%	-7%
O=C(C1CCCN(C(=O)C2CCCC2)C1)N1CCC(N2CCCC2=O)CC1 (configuration not stated)	24%	12	x	-2%	x
COc1ccc2c(c1)CCN=C2C[C@H]1CN(C(=O)c2ccc(F)cc2)CC[C@H]1CC(=O)O	-22%[87.6 µM]	-4	u	2%[87.6 µM]	x
Cc1nc2ccccc2n1CCC(=O)N1C[C@@H](C)[C@](O)(C(C)C)C1	9%	-37*	i	2%	-9%
Cc1ccc(NC(=O)NCc2c(-n3cccc3)sc3c2CCCC3)c(Cl)c1	-17%	-27*	i	0%	-20%
O=C(Cc1c[nH]c2ncc(-c3ccc(Cl)cc3)cc12)NCc1cccnc1	17%[87.6 µM]	-25*	u	4%[87.6 µM]	-25%
COc1cc(F)c(F)c(Nc2ccc(I)cc2F)c1NS(=O)(=O)C1(C[C@H](O)CO)CC1	-16%	-6	x	-20%	-15%
COc1ccc(Nc2cc(C(=O)NCCCN3CCN(c4ccccc4F)CC3)c3ccccc3n2)c(OC)c1	u	-4	i	u	x
COc1ccc(CN2CC(C(C)(C)C)Oc3nc(C)ccc3C2=O)cc1 (configuration not stated)	19%[25.6 µM]	-12	x	4%[23.9 µM]	x
Cc1ccc(CCNC(=O)c2nn(C)c3c2CSc2ccccc2-3)cc1	10%	-29*	u	8%	-18%
CCC(=O)N1CCc2cc(Br)cc(S(=O)(=O)N(CC)Cc3ccccc3)c21	-5%	-27*	i	1%	38%
CCC(C)NC(=O)c1ccc(-c2ccc(N3CCSCC3)nc2)cc1 (configuration not stated)	10%	1	u	0%	x
COc1cc(/C=C(\C#N)C(=O)c2ccc(O)c(O)c2)cc(I)c1O	2%	x	x	-16%	2.1µM*
O=C(NCc1ccc(F)cc1)c1nc(-c2cc(Cl)cc(Cl)c2)c2ccccn12	-18%	35	i	-1%	x
Cc1ccc(NC(=O)CSCc2cnn(-c3ccccc3)c2-n2cccc2)c(C)c1	-28%	-28*	i	-4%	2%
CCCCCCCC(=O)[O-].CCCCCCCC(=O)[O-].[Zn+2]	-52%[25.6 µM]	-36*	x	-24%[23.9 µM]	u
SMILES	SNCA expr inh	IP6K1 inhibitor	KDM5B inhibitor	HEK293 viab	IP6K1 inh cnf
O=C(Nc1ccc(Cl)cc1)c1nc2c(o1)CCN(CC1CC1)CC2	52%[87.6 µM]	9	i	5%[87.6 µM]	x
CCc1[nH]c2ccc(CNC(=O)C3CC(=O)Nc4ccccc43)cc2c1C (configuration not stated)	23%	-4	i	2%	x
Cc1nnc(-c2cc(-c3ccsc3)ccn2)n1Cc1ccncc1	18%[87.6 µM]	-11	u	11%[87.6 µM]	x
COc1ccc(CN2Cc3[nH]cnc3C[C@H]2C(=O)N2CCC(Cc3ccccc3)CC2)cc1	-2%	11	i	-13%	x
C#CCNC(=O)c1nc(-c2ccc([S+](C)(=O)[O-])cc2)c2ccccn12	7%	-20	i	4%	x
C[C@@H]1CN(c2cc(C3CC(O)C3)ncn2)C[C@H](C)O1 (some centres not stated)	3%	-31*	i	-3%	-1%
Cc1c(C(=O)Nc2cccc(C(F)(F)F)c2)sc2nc[nH]c(=O)c12	53%	-32*	u	-12%	u
CCOc1cc(Br)c(C2C(C(=O)OC)=C(C)NC3=C2C(=O)c2ccccc23)cc1OCC (configuration not stated)	-24%	-32*	u	-7%	-12%
CC(C(=O)NCC1CCCCC1)n1cnc2c1c(=O)n(C)c(=O)n2C (configuration not stated)	x	x	i	x	x
O=C(Cc1ccccc1F)N1CCN(c2nnc3ccc(Cl)cn23)CC1	-1%	40	u	-7%	x
O=C1CN(Cc2ccc(-c3ccccc3)cc2)CCN1c1ccc(Cl)nn1	7%	17	i	10%	x
COc1ccc(-n2c(=O)c3c4c(sc3n(Cc3cc(=O)n5c(C)cccc5n3)c2=O)CCC4)c(OC)c1	-9%	-39*	u	u	-10%
Clc1ccccc1-c1nc(-c2ccncc2)no1	193%[25.6 µM]	-25*	x	-14%[23.9 µM]	u
Cn1cccc1C(=O)N1CCCC(c2nnnn2C)C1 (configuration not stated)	-3%	-6	u	-3%	x
Cc1nc(-c2cccc(NC(=O)Nc3ccccc3C(F)(F)F)c2)no1	0%	-1	i	-6%	x
O=C(CSc1nc2ccncc2[nH]1)Nc1ccccc1C(F)(F)F	0%	-20	i	-3%	x
O=C(CN1C(=O)COc2ccc(S(=O)(=O)NC3CCCC3)cc21)Nc1ccc(Cl)cc1F	10%	-28*	i	-30%	13%
Cc1ccc(-c2nc3n(n2)C(=O)CC(c2ccc(C)cc2)S3)cc1 (configuration not stated)	5%	-1	i	0%	x
COc1cc(C2c3c(oc4ccccc4c3=O)C(=O)N2c2nnc(C(C)C)s2)cc(OC)c1OC (configuration not stated)	-1%	-26*	i	-7%	6%
COc1ccc(S(=O)(=O)N2CCC(C(=O)Nc3cc(C(F)(F)F)ccc3Cl)CC2)cc1	u	-43*	i	u	-12%
O=C(NC1CCCCCCC1)C1CCCN(c2cn[nH]c(=O)c2)C1 (configuration not stated)	-17%	19	i	-2%	x
COc1ccc(N2CCN(CC(O)COc3c(OC)cccc3OC)CC2)cc1 (configuration not stated)	51%	-46*	u	7%	-15%
CCCSCCCNC(=O)C1CCN(c2nc3ccccc3nc2C(F)(F)F)CC1	1%	-29*	i	-1%	-9%
CCc1ccc(C(=O)NC2CCN(c3ccccc3)C2=O)cc1 (configuration not stated)	u	-8	i	-6%	x
CC(=O)NO	-26%[25.6 µM]	-28*	x	-16%[23.9 µM]	-7%
COc1cc(OC)c(NC(=O)C2=C(C)C(=O)OC23CCCCCC3)cc1Cl	18%	-100*	i	2%	-13%
CCOc1cccc(-c2nc3ccccc3c(=O)o2)c1	94%	-29*	i	8%	u
